Screening results (PubChem)
Rows were chosen to be rich in hits. Some 1.8% of all compounds tested hit in one or more screens of this group.
Gli-Sufu block: antagonists of Gli-Sufu signaling; Sufu-KO-LIGHT fibroblasts, Gli luciferase reporter luminescence; inhibition, % at 5 µM; hit rate 0.74% among 340,000;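 active = inhibition above about 55%, limit read from the data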;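 note: 0% = DMSO-treated cells and 100% = wells with medium but no cells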
Jurkat NFkB inh: inhibitors of the PMA/ionomycin-induced NF-kB reporter in Jurkat cells | PMA/ionomycin-induced NF-kB luciferase reporter, luminescence | inhibition, % at 4 µM | hit rate 0.53% among 330,000 | AID 435003; in the data active = inhibition above about 50%
Beta apoptosis: blocks beta cell apoptosis. AID 435005. INS-1E cytokine-induced death, ATP luminescence, 48 h; percent of positive-control rescue, neutral wells zero. protection from apoptosis, % (no concentration beside the values). hit rate 0.8% among 300,000;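 active = Every replicate reaches about 75%, or at least half do and their mean reaches it too, limit read from the data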;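 note: 0% = cytokine-treated negative control wells and 100% = positive control rescue; higher means more ATP so stronger rescue from cytokine killing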
697 NFkB inh: lowers PMA/ionomycin-induced NF-kB signal in 697 B cells; 697 B-cell NF-kB luciferase reporter, 16 h; inhibition, % at 4 µM; hit rate 0.33% among 330,000; AID 435022; in the data active = inhibition above about 35%
Jurkat NFkB conf: lowers PMA/ionomycin-induced NF-kB signal in Jurkat cells. shares compounds with Jurkat NFkB inh. Jurkat NF-kB luciferase, 16 h. inhibition, % at 4 µM. hit rate 27% among 2,700;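 active = inhibition reaching about 45% at 4 µM in either replicate, limit read from the data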;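 note: plate controls were PMA/ionomycin stimulated DMSO wells for no effect and unstimulated DMSO wells for full effect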
* = called active by the depositor; nt = no result given.

SMILES | Gli-Sufu block | Jurkat NFkB inh | Beta apoptosis | 697 NFkB inh | Jurkat NFkB conf
Nc1ccc(N=Nc2ccccc2)c2cccnc12 | 15 | 84* | 5 | -85 | -2
CCOC(=O)c1[nH]c(C)c(C(=O)Nc2ccc(C)cc2C)c1C | -19 | 53* | 22 | -62 | 42
COc1ccccc1CNC(=O)C1CC(c2cccc([N+](=O)[O-])c2)=NO1 (configuration not stated) | 1 | 55* | -6 | -6 | 13
C(=C\c1ccccc1)/CSc1nnc(-c2ccccc2)n1Cc1ccco1 | 8 | 60* | 17 | -41 | 23
COc1cc(/C=N/N(CCO)C2=NS(=O)(=O)c3ccccc32)cc(OC)c1OC | 38 | 0 | 6 | 0 | nt
CCOc1ccc(NC(=O)C(Cc2ccccc2)NC(=O)C2CCCCC2)cc1 (configuration not stated) | -2 | 12 | -3 | 8 | nt
O=C(O)C1=C[C@H](c2csc3ccccc23)C[C@H](OCc2ccc(CO)cc2)O1 | 0 | 4 | -1 | 8 | nt
COc1cc(/C=C2\CC/C(=C\c3cc(OC)c(OC)c(OC)c3)C2=O)cc(OC)c1OC | 28 | 18 | 8 | 26 | nt
O=[N+]([O-])c1ccc(CN2CCN(c3ccc([N+](=O)[O-])cc3)CC2)cc1 | 20 | 60* | 5 | -15 | 21
CCOC(=O)COc1cccc2c(=O)n(CC(N)=O)ccc12 | -2 | -15 | -6 | 17 | nt
C[C@@H](CO)NC(=O)c1ccc2c3n(nc2c1)-c1ccc(Cl)cc1CO3 | -96 | -61 | -2 | -97 | nt
Cc1cccc(OCCNC(=O)c2ccc(Cl)c(S(=O)(=O)NCc3cccnc3)c2)c1 | nt | 66* | 8 | -28 | 40
COc1ccc(OC)c(COC(=O)c2cc([N+](=O)[O-])ccc2N2CCOCC2)c1 | -18 | 52* | 4 | -38 | 30
COc1ccc(CNCC(=O)Nc2ccccc2-n2cccc2)cc1 | 12 | 68* | 0 | -28 | 13
CC(=O)c1c(C)[nH]c(C(=O)OCc2ccccc2)c1C | -52 | -15 | -13 | -78 | nt
Cc1sc2c3ccsc3ccc2[n+]1C | -2 | 12 | -14 | 11 | nt
CCCC(=O)Nc1nc2ccc(S(=O)(=O)N3CCCCC3)cc2s1 | -12 | 52* | 31 | -49 | 49
CCOC(=O)Cn1c2c(c(=N)c3ccccc31)CCC2 | 17 | -1 | -4 | -6 | nt
COc1cc(NC(=O)c2cc(C)nc3ccccc23)cc(OC)c1OC | 25 | 1 | 3 | 26 | nt
Cc1cc(C(=O)N2CC=C(c3ccccc3)CC2)c2ccccc2n1 | 28 | 67* | 11 | -16 | 45
CC(=O)Nc1ccc(S(=O)(=O)N(C)CC(=O)OCC(=O)N(CC(C)C)C2CCS(=O)(=O)C2)cc1 (configuration not stated) | -3 | 19 | -2 | 16 | nt
O=C(Nc1ccccc1)O/N=C(\c1ccccc1)c1ccccn1 | 0 | -20 | -3 | -2 | nt
COc1ccccc1NS(=O)(=O)NC(=O)c1cn(C)c2ccccc12 | -7 | -12 | -4 | 18 | nt
O=C(c1cc(-c2ccccc2Cl)nc2ccccc12)N1CCN(c2ccccc2O)CC1 | 9 | 12 | 33 | 24 | nt
COc1ccc(C(=O)/C(=C\N(C)C)n2nc(C)cc2C)cc1 | 26 | -4 | -3 | 2 | nt
SMILES | Gli-Sufu block | Jurkat NFkB inh | Beta apoptosis | 697 NFkB inh | Jurkat NFkB conf
Cc1c(C(=O)N/N=C/c2c(O)ccc3ccccc23)nnn1-c1nonc1N | 47 | 55* | 86* | 20 | 76*
Cc1sc(NC(=O)Nc2ccccc2)c(C(N)=O)c1C | -62 | -70 | -9 | -43 | nt
CC(C)Nc1nc(NC(C)C)nc(OCCOC(=O)c2ccccc2)n1 | -7 | -2 | 0 | 20 | nt
Fc1ccc(Nc2ccc3ccccc3n2)c(F)c1 | -169 | -211 | 0 | -242 | -138
CCC(CC)NC(=O)c1cc(OC)c(OC)c(OC)c1 | -1 | -9 | 3 | 2 | nt
COc1cc(C(C#N)N2CCCCC2)ccc1O (configuration not stated) | 0 | 3 | 3 | 11 | nt
C=CCNC(=O)c1cc(-c2ccc(Br)cc2)on1 | -71 | -177 | -3 | -116 | -58
Cc1ccc(C(=O)O/N=C(\N)c2ccccn2)c(C)c1 | 73* | 76* | -8 | -12 | 92*
COC(=O)c1ccc2nc(Nc3nc4c(F)cc(F)cc4s3)sc2c1 | 49 | 63* | -4 | -3 | 92*
CC1CC(C)CN(C(=O)Cn2c(SCC(=O)N3CCc4ccccc4C3)nc3ccccc32)C1 (configuration not stated) | 3 | -11 | -3 | 10 | nt
O=C1[C@H]2[C@@H](c3ccc(F)cc3)N3C(=O)N(c4ccc(Br)cc4)C(=O)[C@@]3(Cc3ccc(Cl)cc3)[C@H]2C(=O)N1C1CCCCC1 | 1 | 19 | 10 | 16 | nt
CN(C)CCCNS(=O)(=O)c1ccc(NC2CCCCCC2)c([N+](=O)[O-])c1 | 36 | 56* | 85* | -26 | 23
